From PubChem BioAssay (Tox21)
“And” between values parts separate entries of the source, which are not always exact repeats. Equal entries are not always repeated. Inconclusive results are not listed. Some compounds were tested as several samples or in several runs, with calls that do not always agree. The source made the active and inactive calls. Unless noted, the call rests on the fitted dose curve; in most records, active means well fitted curve in the direction sought with a large enough effect in the repeat runs; inconclusive means weak or mixed curves; inactive means no such curve, though single readings can be large; an effect the other way counts as inactive or inconclusive.

Legend:
[1] = qHTS assay to identify small molecule agonists of the estrogen receptor alpha (ER-alpha) signaling pathway in the presence of an antagonist - cell viability counter screen (AID 1259386);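 further: series mostly up to about 92 µM; cells exposed to compounds for 22 h at 37 °C before the viability read; nearly all actives have a fitted effect of over 30% in size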
Procedure, shortened: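 Cell viability in VM7Luc4E2 cells (endogenous full-length ER-alpha) measured by CellTiter-Fluor fluorescence in the same wells as the luciferase screen. Cells pre-cultured 5 days in charcoal-stripped serum, then treated 22 h with compounds at 15 concentrations plus 10.0nM ICI-182,780.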

[2] = target: Progesterone receptor (Homo sapiens) (UniProt P06401); experiment: qHTS assay to identify small molecule agonists of the progesterone receptor (PR) signaling pathway (AID 1346784; calls by dose curve; further: nearly all actives have a fitted effect of over 30% in size)
Progesterone receptor (Homo sapiens), sequence (P06401 whole entry, looked up): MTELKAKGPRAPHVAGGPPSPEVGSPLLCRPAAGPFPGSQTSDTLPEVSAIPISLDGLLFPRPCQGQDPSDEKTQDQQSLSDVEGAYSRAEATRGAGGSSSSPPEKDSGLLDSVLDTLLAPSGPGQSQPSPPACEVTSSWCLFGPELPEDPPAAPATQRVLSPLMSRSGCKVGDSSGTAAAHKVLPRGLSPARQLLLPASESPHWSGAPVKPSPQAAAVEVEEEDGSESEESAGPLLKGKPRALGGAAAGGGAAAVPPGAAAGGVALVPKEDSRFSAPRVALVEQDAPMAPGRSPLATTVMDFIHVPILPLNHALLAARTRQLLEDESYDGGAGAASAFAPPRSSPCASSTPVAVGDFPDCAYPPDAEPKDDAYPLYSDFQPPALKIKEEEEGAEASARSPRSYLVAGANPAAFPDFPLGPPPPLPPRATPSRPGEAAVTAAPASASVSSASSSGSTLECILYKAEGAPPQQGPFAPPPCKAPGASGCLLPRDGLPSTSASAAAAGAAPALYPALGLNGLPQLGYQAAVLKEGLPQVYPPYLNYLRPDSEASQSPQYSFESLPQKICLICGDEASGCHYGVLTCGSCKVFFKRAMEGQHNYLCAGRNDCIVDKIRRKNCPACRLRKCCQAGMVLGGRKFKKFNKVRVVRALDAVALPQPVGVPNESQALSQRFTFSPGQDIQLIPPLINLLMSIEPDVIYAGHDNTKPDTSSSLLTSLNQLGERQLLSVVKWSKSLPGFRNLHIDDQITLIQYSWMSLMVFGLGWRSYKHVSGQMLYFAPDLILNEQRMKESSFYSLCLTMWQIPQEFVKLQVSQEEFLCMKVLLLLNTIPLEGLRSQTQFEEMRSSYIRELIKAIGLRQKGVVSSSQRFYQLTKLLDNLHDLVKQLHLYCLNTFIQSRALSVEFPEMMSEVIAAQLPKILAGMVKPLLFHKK
Procedure, shortened: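 HEK 293T PR-UAS-bla reporter cells, 2% charcoal-stripped FBS; 6 hr settle at 37C/5% CO2, compound (DMSO) 16 hr, LiveBLAzer B/G FRET substrate 2 hr RT, fluorescence intensity read.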

[3] = target: Progesterone receptor (Homo sapiens) (UniProt P06401); experiment: qHTS assay to identify small molecule antagonists of the progesterone receptor (PR) signaling pathway (AID 1346795; active means well fitted inhibition curve with a large enough effect in the signal ratio in the repeat runs, not every such curve was filed as active; the % refers to the signal ratio; further: potency means the concentration at half of the fitted maximal effect)
Procedure, shortened: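 Beta-lactamase reporter, HEK293T PR-UAS-bla line; 2% charcoal-stripped FBS; 6 hr pre-incubation, 37C/5% CO2. Compound + R5020 1 nM final, 16 hr. LiveBLAzer B/G FRET substrate, 2 hr RT; fluorescence intensity read.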

[4] = qHTS assay to identify small molecule antagonists of the progesterone receptor (PR) signaling pathway - cell viability counter screen (AID 1346798); further: series mostly up to about 92 µM; nearly all actives have a fitted effect of over 50% in size
Procedure, shortened: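 Luminescence readout (CellTiter-Glo, 30 min, RT) of viability in PR-UAS-bla HEK293T cells exposed to compound and R5020 agonist for 16 hr at 37C, 5% CO2; run in the same wells as the beta-lactamase reporter read.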

[5] = qHTS assay to identify small molecule agonists of the progesterone receptor (PR) signaling pathway - cell viability counter screen (AID 1346799; calls by dose curve; further: nearly all actives have a fitted effect of over 45% in size)
Procedure, shortened: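 HEK293T PR-UAS-bla, 3,000 cells/well, 2% charcoal-stripped FBS; 6 h settle, compound 16 h at 37C/5% CO2; LiveBLAzer 2 h RT, then CellTiter-Glo 30 min RT, luminescence read.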

[6] = qHTS assay to identify small molecule antagonists of the TGF-beta/Smad signaling pathway - cell viability counter screen (AID 1346824); further: nearly all actives have a fitted effect of over 50% in size
Procedure, shortened: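 SBE-bla HEK 293T cells, incubated overnight, then compound plus 0.25 ng/mL TGF-beta1 (stock added) for 5 hr at 37 C. Viability was read in the same wells by CellTiter-Glo luminescence after 30 min at room temperature.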

[7] = qHTS assay to identify small molecule agonists of the TGF-beta/Smad signaling pathway - cell viability counter screen (AID 1346829); further: top concentration of the series differs between compounds; nearly all actives have a fitted effect of over 45% in size
Procedure, shortened: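 In parallel with the Smad reporter read, viability of HEK 293T cells stably carrying SBE-bla is quantified by ATP luminescence following 5 hr compound treatment.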

[8] = qHTS assay to identify small molecule agonists of the TGF-beta/Smad signaling pathway (AID 1346859; active means well fitted activation curve with a large enough effect in the signal ratio in the repeat runs, not every such curve was filed as active; the % refers to the signal ratio; further: series mostly up to about 77 µM)
Procedure, shortened: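 Read-out: fluorescence at 460 and 530 nm (405 nm excitation) after a 2 hr room-temperature incubation with beta-lactamase FRET substrate. SBE-bla HEK 293T cells had been treated with test compounds for 5 hr at 37 C.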

[9] = target: Thyrotropin-releasing hormone receptor (Homo sapiens) (UniProt P34981); experiment: qHTS assay to identify small molecule antagonists of the thyrotropin-releasing hormone receptor (TRHR) signaling pathway (AID 1346877; active means well fitted inhibition curve with a large enough effect in the repeat runs, not every such curve was filed as active; further: series mostly up to about 51 µM)
Thyrotropin-releasing hormone receptor (Homo sapiens), sequence (P34981 whole entry, looked up): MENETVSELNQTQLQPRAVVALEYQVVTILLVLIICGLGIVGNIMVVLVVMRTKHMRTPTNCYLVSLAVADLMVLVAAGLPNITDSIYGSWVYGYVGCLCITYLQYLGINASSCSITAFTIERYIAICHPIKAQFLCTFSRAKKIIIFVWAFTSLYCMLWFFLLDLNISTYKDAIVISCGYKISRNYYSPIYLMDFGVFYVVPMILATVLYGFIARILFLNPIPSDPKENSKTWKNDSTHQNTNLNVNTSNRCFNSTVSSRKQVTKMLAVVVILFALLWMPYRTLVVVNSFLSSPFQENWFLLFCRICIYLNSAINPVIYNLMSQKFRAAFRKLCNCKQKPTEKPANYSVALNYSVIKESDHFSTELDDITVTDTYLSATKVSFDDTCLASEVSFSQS
Procedure, shortened: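 TRHR-expressing HEK293 cells loaded with calcium dye for 2 h at 37 C; compounds pre-incubated 5 min at room temperature before TRH challenge at 1 nM final. Intracellular calcium fluorescence read kinetically for 3 min; 15 concentrations in triplicate.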

[10] = target: Thyrotropin-releasing hormone receptor (Homo sapiens) (UniProt P34981); experiment: qHTS assay to identify small molecule agonists of the thyrotropin-releasing hormone receptor (TRHR) signaling pathway (AID 1346891; calls by dose curve; further: series mostly up to about 58 µM)
Procedure, shortened: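 HEK293/TRHR cells, 1500 per well, 18 h 37 °C; Ca dye 2 h 37 °C; pin-tool compound addition (agonist mode); kinetic fluorescence 3 min, 1 s reads; 15 concentrations, triplicate.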

[11] = Human pregnane X receptor (PXR) small molecule agonists, qHTS cell viability counter screen (AID 1346977); further: nearly all actives have a fitted effect of over 50% in size
Procedure, shortened: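 Fluorescence read-out (CellTiter-Fluor) of viability in PXR-Luc HepG2 cells, multiplexed with the luciferase agonist read. Compounds in DMSO added after 5hr plating; 24hr total exposure at 37C, 5% CO2.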

[12] = Caspase-3/7 induction in HepG2 cells by small molecules, qHTS assay (AID 1346978); further: nearly all actives have a fitted effect of over 15% in size; further: potency means the concentration at half of the fitted maximal effect
Procedure, shortened: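 Wild-type HepG2 cells, 2,000/well, settled 5 hr at 37 C and 5% CO2, then compound-treated for 17 hr; caspase-3/7 activity read by luminescent Caspase-Glo 3/7 after 30 min at room temperature.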

[13] = Caspase-3/7 induction in CHO-K1 cells by small molecules, qHTS cell viability counter screen (AID 1346979); further: nearly all actives have a fitted effect of over 35% in size
Procedure, shortened: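 CHO-K1 wt, 1,500 cells/well; 5hr pre-incubation 37C/5% CO2; compound pin transfer (DMSO); 16hr exposure; CellTiter-Fluor added, 1hr, fluorescence read.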

[14] = Caspase-3/7 induction in CHO-K1 cells by small molecules, qHTS assay (AID 1346980); further: nearly all actives have a fitted effect of over 15% in size
Procedure, shortened: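 Wild-type CHO-K1 cells exposed to compounds for 17hr at 37 C, 5% CO2. Caspase-3/7 activity then measured by Caspase-Glo 3/7 luminescence after 30min at room temperature.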

[15] = Caspase-3/7 induction in HepG2 cells by small molecules, qHTS cell viability counter screen (AID 1346981); further: series mostly up to about 92 µM; nearly all actives have a fitted effect of over 30% in size
Procedure, shortened: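 Wild-type HepG2 cells, 2,000/well, settled 5 hr at 37 C, 5% CO2 before compound addition. Viability read by CellTiter-Fluor fluorescence, reagent added after 16 hr compound exposure, then 1 hr at 37C, in the same wells as the caspase read.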

[16] = target: Acetylcholinesterase (Homo sapiens) (UniProt P22303); experiment: Acetylcholinesterase (AChE) small molecule antagonists: colormetric cell-based qHTS assay (AID 1347395; calls by dose curve; further: nearly all actives have a fitted effect of over 30% in size; further: potency means the concentration at half of the fitted maximal effect)
Acetylcholinesterase (Homo sapiens), sequence (P22303 whole entry, looked up): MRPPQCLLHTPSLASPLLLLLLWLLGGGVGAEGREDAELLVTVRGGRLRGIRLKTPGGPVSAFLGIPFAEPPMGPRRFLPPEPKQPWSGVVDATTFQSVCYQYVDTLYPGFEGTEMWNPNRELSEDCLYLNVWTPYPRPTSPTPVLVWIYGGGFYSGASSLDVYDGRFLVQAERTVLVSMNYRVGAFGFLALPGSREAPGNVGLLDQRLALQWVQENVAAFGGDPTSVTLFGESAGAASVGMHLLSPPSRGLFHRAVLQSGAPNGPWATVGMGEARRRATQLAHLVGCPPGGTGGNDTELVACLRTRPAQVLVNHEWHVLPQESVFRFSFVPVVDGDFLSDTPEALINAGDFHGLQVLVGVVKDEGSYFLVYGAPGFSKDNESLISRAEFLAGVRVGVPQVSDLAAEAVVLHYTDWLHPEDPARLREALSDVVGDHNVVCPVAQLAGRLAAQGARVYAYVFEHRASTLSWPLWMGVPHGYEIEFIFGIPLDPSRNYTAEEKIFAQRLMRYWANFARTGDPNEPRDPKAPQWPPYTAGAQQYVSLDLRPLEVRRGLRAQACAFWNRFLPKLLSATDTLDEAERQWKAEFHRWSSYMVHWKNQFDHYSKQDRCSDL
Procedure, shortened: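 SH-SY5Y cells; cpd 30 min 37 C; + DTNB/acetylthiocholine, 90 min 37 C; colorimetric thiocholine read; qHTS.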

[17] = target: Nuclear receptor subfamily 1 group I member 2 (Homo sapiens) (UniProt O75469); experiment: Human pregnane X receptor (PXR) small molecule agonists, qHTS assay (AID 1346982); further: nearly all actives have a fitted effect of over 35% in size; further: potency means the concentration at half of the fitted maximal effect
Nuclear receptor subfamily 1 group I member 2 (Homo sapiens), sequence (O75469 whole entry, looked up): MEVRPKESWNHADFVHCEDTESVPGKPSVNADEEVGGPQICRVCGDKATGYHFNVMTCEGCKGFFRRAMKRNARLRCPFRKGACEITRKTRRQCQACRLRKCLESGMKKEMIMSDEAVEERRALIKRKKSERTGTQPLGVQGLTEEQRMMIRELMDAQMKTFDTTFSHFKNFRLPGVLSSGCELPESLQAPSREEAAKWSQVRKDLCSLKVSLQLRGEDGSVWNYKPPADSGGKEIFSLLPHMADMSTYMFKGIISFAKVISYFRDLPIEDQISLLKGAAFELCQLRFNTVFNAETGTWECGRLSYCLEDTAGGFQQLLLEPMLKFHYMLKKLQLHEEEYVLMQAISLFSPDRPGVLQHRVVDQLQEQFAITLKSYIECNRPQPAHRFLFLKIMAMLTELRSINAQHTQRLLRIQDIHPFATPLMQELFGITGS
Procedure, shortened: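 PXR-Luc HepG2 reporter cells (CYP3A4-driven luciferase) in 5% charcoal-stripped FBS medium, plated 5 h before compound addition, then treated 24 h at 37C. Luciferase read by ONE-Glo luminescence after 30 min at room temperature.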

[18] = target: Nuclear receptor subfamily 1 group I member 2 (Rattus norvegicus) (UniProt Q9R1A7); experiment: Rat pregnane X receptor (rPXR) activation by small molecules, qHTS assay (AID 1346983); settings: rPXR luciferase reporter cells, One-Glo luminescence, 24 h; stronger effect = higher value; further: nearly all actives have a fitted effect of over 20% in size
Nuclear receptor subfamily 1 group I member 2 (Rattus norvegicus), sequence (Q9R1A7 whole entry, looked up): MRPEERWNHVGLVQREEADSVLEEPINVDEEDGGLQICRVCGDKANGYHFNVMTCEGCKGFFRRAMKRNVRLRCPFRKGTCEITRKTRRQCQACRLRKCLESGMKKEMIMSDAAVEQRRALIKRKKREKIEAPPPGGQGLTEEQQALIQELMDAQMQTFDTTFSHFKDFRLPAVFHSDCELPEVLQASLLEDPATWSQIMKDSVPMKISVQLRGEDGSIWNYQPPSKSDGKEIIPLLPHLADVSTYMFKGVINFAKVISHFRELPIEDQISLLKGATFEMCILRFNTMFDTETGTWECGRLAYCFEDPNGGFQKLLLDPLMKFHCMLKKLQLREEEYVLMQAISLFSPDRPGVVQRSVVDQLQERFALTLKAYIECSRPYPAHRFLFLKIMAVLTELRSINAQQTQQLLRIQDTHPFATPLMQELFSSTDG
Procedure, shortened: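 Cell-based rPXR activation assay: rPXR cells, 2,000 per well, rested 5hr at 37 C, then exposed to compounds in DMSO for 24 hr at 37 C. Luciferase activity read by One-Glo luminescence after 30 min at room temperature.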

[19] = target: Nuclear receptor subfamily 1 group I member 2 (Homo sapiens) (UniProt O75469); experiment: Human pregnane X receptor (PXR) activation by small molecules, qHTS assay (AID 1346985); further: nearly all actives have a fitted effect of over 40% in size
Procedure, shortened: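 DPX-2 cells (HepG2 co-transfected with a PXR response element and a CYP3A4-promoter luciferase construct) were seeded at 2,000 per well, rested 5 hr at 37C, then exposed to DMSO-dissolved compounds for 24 hr. Activation was read as luciferase luminescence.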

[20] = target: Nuclear receptor subfamily 1 group I member 2 (Homo sapiens) (UniProt O75469); experiment: CYP3A4 induction through human pregnane X receptor (PXR) by small molecules, qHTS assay (AID 1346984); further: nearly all actives have a fitted effect of over 40% in size
Procedure, shortened: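 DPX-2 HepG2 cells carrying a PXR response element and CYP3A4-promoter luciferase construct, treated with compounds 24 hr at 37C. Then P450-Glo CYP3A4 Luciferin-IPA substrate (3uM final) for 3 hr at 37C, One-Glo added, luminescence read.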
On the % scale 0 is the no-effect control and ±100 the full control effect.

CC1(C)Cc2cccc(O)c2O1
inactive: Potency [1] | Potency [2] | Potency [3] | Potency [4] | Potency [5] | Potency [6] | Potency [7] | Potency [8] | Potency [9] | outcome [10] | Potency [11] | Potency [12] | Potency [13] | Potency [14] | Potency [15] | Potency [16]

CCCCOCCOC(C)=O
inactive: Potency [1] | Potency [2] | Potency [3] | Potency [4] | Potency [5] | Potency [6] | Potency [7] | Potency [8] | Potency [9] | outcome [10] | Potency [11] | Potency [12] | Potency [13] | Potency [14] | Potency [15] | Potency [16]

C[N+](C)(C)CC(=O)[O-]
inactive: Potency [1] | Potency [2] | Potency [3] | Potency [4] | Potency [5] | Potency [6] | Potency [7] | Potency [8] | Potency [11] | Potency [12] | Potency [13] | Potency [14] | Potency [15] | Potency [16]

CCOS(=O)(=O)OCC
5.03 µM (active) and inactive: Potency [16]
inactive: Potency [1] | Potency [2] | Potency [3] | Potency [4] | Potency [5] | Potency [6] | Potency [7] | Potency [8] | Potency [9] | outcome [10] | Potency [11] | Potency [12] | Potency [13] | Potency [14] | Potency [15]

CC(O)CN(CC(C)O)CC(C)O (stereo not drawn)
inactive: Potency [1] | Potency [2] | Potency [3] | Potency [4] | Potency [5] | Potency [6] | Potency [7] | Potency [8] | Potency [9] | outcome [10] | Potency [11] | Potency [12] | Potency [13] | Potency [14] | Potency [15] | Potency [16]

Clc1cccc(Cl)c1
inactive: Potency [1] | Potency [2] | Potency [3] | Potency [4] | Potency [5] | Potency [6] | Potency [7] | Potency [8] | Potency [9] | outcome [10] | Potency [11] | Potency [12] | Potency [13] | Potency [14] | Potency [15] | Potency [16]

CC1CC(=O)O1 (stereo not drawn)
inactive: Potency [1] | Potency [2] | Potency [3] | Potency [4] | Potency [5] | Potency [6] | Potency [7] | Potency [8] | Potency [11] | Potency [12] | Potency [13] | Potency [14] | Potency [15] | Potency [17] | Potency [16]

C[N+](C)(C)C
inactive: Potency [1] | Potency [2] | Potency [3] | Potency [4] | Potency [5] | Potency [6] | Potency [7] | Potency [8] | Potency [9] | outcome [10] | Potency [11] | Potency [12] | Potency [13] | Potency [14] | Potency [15] | Potency [16]

CC(C)CON=O
inactive: Potency [1] | Potency [2] | Potency [3] | Potency [4] | Potency [5] | Potency [6] | Potency [7] | Potency [8] | Potency [11] | Potency [12] | Potency [13] | Potency [14] | Potency [15] | Potency [17] | Potency [16]

Brc1ccc(Br)cc1
inactive: Potency [1] | Potency [2] | Potency [3] | Potency [4] | Potency [5] | Potency [6] | Potency [7] | Potency [8] | Potency [11] | Potency [12] | Potency [13] | Potency [14] | Potency [15] | Potency [16]

CC(C)(c1ccccc1)c1ccc(O)cc1
active: Potency [3] 7.63 µM and 9.69 µM | Potency [12] 60.6 µM | Potency [17] 27.1 µM and 19.3 µM
inactive: Potency [1] | Potency [2] | Potency [4] | Potency [5] | Potency [6] | Potency [7] | Potency [8] | Potency [9] | outcome [10] | Potency [11] | Potency [14] | Potency [15] | Potency [16]

O=NN(c1ccccc1)c1ccccc1
inactive: Potency [1] | Potency [2] | Potency [3] | Potency [4] | Potency [5] | Potency [6] | Potency [7] | Potency [8] | Potency [9] | outcome [10] | Potency [11] | Potency [12] | Potency [13] | Potency [14] | Potency [15] | Potency [16]

Nc1ccc2ccccc2c1
inactive: Potency [1] | Potency [2] | Potency [3] | Potency [4] | Potency [5] | Potency [6] | Potency [7] | Potency [8] | Potency [9] | outcome [10] | Potency [11] | Potency [12] | Potency [13] | Potency [14] | Potency [15] | Potency [16]

O=C1Nc2ccc(Cl)cc2C(c2ccccc2)=NC1O (stereo not drawn)
active: Potency [17] 38.9 µM and 46.1 µM
inactive: Potency [1] | Potency [2] | Potency [3] | Potency [4] | Potency [5] | Potency [6] | Potency [7] | Potency [8] | Potency [11] | Potency [12] | Potency [13] | Potency [14] | Potency [15] | max activation [18] 0.163% | outcome [19] | Potency [16]

CC(C)=CC1C(C(=O)OCc2cccc(Oc3ccccc3)c2)C1(C)C (stereo not drawn)
inactive: Potency [1] | Potency [2] | Potency [3] | Potency [4] | Potency [5] | Potency [6] | Potency [7] | Potency [8] | Potency [9] | outcome [10] | Potency [11] | Potency [12] | Potency [13] | Potency [14] | Potency [15] | max activation [18] 1.4% | Potency [20] | Potency [16]

COC(=O)Nc1nc2ccccc2[nH]1
6.11 µM (active) and inactive: Potency [12]
inactive: Potency [1] | Potency [2] | Potency [3] | Potency [4] | Potency [5] | Potency [6] | Potency [7] | Potency [8] | Potency [9] | outcome [10] | Potency [11] | Potency [14] | Potency [15] | Potency [16]

CCCCC(C#N)(Cn1cncn1)c1ccc(Cl)cc1 (stereo not drawn)
active: Potency [3] 30.5 µM
inactive: Potency [1] | Potency [2] | Potency [4] | Potency [5] | Potency [6] | Potency [7] | Potency [8] | Potency [9] | outcome [10] | Potency [11] | Potency [12] | Potency [13] | Potency [14] | Potency [15] | Potency [16]
